Screens: PubChem BioAssay, National Center for Advancing Translational Sciences (NCATS)
In the library only some 21% were active in any assay of this set; here they are far more common.
VP16 counter: inhibits Gal4-VP16 luciferase reporter, ROR gamma counter-screen; hit rate 3.5% among 310,000; Potency, µM (doses to about 53.6 µM), hits mostly inhibitors; AID 2546; Drosophila S2 Gal4-VP16 UAS-luciferase, luminescence, 20 h;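 further: Gal4-VP16 expression switched on by copper sulfate through the metallothionein promoter; nearly all actives have a fitted effect of over 50% in size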
RORgamma inh: blocks mouse ROR gamma transcriptional activity; P51450; hit rate 5.4% among 310,000; Drosophila S2 Gal4-RORgamma UAS-luciferase reporter, 20 h; Potency, µM (series often up to 53.6 µM), hits mostly inhibitors; further: nearly all actives have a fitted effect of over 60% in size
Target sequence (P51450 whole entry, looked up, the tested form may be a part): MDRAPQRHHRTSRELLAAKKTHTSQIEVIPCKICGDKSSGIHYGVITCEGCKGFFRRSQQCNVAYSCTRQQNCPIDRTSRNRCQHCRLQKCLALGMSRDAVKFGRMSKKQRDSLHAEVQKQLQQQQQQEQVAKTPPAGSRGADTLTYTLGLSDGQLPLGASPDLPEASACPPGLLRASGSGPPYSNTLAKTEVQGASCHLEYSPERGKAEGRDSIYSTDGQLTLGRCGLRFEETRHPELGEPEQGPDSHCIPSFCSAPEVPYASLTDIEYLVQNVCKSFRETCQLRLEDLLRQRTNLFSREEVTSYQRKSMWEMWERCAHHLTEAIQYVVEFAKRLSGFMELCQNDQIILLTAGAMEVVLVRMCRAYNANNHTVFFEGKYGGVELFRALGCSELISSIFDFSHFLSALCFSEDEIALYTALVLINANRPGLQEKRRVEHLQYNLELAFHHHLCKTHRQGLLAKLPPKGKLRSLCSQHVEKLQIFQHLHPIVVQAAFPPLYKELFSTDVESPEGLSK
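Drosophila S2 cells stably expressing Gal4-DBD/mouse RORγ fusion under metallothionein promoter plus UAS-luciferase; compound 1 h, then 700 uM CuSO4 induction for 20 h at ambient temperature; inhibition read as reduced luminescence.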
ELG1 DNA repair: blocks ELG1-dependent DNA repair in HEK293T cells. hit rate 2.3% among 330,000. AID 504467. Potency, µM (titrated, usually from 46.1 µM), usual class: inhibitors. HEK293T ELG1-luciferase reporter, luminescence, 16 h; DNA damage induced by 5-fluorouridine; further: nearly all actives have a fitted effect of over 55% in size
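DMSO vehicle served as the neutral condition. Each well held 2,000 cells given 5-fluorouridine plus compound; after 16 hr at 37 °C/5% CO2, ONE-Glo was added and luciferase measured 30 min later.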
IL1B secr inh: blocks inflammasome-driven IL-1 beta release. THP-1 LPS/ATP IL-1B secretion, AlphaLISA, 16 h; active compounds read low. AID 743279. hit rate 4.7% among 360,000. activity change, % at 57.5 µM; in the data active means activity change below about -50%; inconclusive means mostly about -30% to -49%
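THP-1 cells pretreated 1 hr with compounds (up to 57.5 uM final), then stimulated with LPS (250 ng/mL final) plus ATP (1.25 mM final); secreted IL-1B measured by AlphaLISA after 16 hr, decreased signal indicating inhibition.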
DT40 TDP1 no CPT: qHTS for Inhibitors of human tyrosyl-DNA phosphodiesterase 1 (TDP1): qHTS in cells in absence of CPT; hit rate 15% among 420,000; DT40 Tdp1-/- hTDP1 cells, no CPT, ATP luminescence, 48 h; AID 686978, 2013; Potency, µM (highest dose often 46.2 µM), actives largely listed as inhibitors; further: nearly all actives have a fitted effect of over 55% in size
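Growth kinetics read by CellTiter-Glo luminescence after ≥48 hr at 37 °C. Cells: DT40 Tdp1-/- stably carrying human TDP1, 400 per well, compound exposure in the absence of CPT (DMSO vehicle).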
TDP1 cell CPT: DT40-hTDP1 cell growth loss with CPT; chicken DT40 Tdp1-/-;hTDP1 cells + 20 nM CPT, ATP luminescence, 48 h; Potency, µM (highest dose often 46.2 µM), actives largely listed as inhibitors; hit rate 12% among 420,000; further: nearly all actives have a fitted effect of over 55% in size
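Cell growth measured by CellTiter-Glo luminescence after a minimum 48 h, 37 C compound exposure with 20 nM CPT in Tdp1-knockout DT40 cells stably expressing hTDP1, seeded 400/well; qHTS titration format.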
Hits are given with their value; i = inactive; ? = inconclusive; nt = not tested or not shown; ! = a repeat was not active; [ ] = remark or other dose. Unless noted, the call rests on the fitted dose curve; in most records, active means well fitted curve in the direction sought with a large enough effect; inconclusive means small, poorly fitted or top-dose-only effect, or another doubt; inactive means no such curve, though single readings can be large; an effect the other way counts as inactive or inconclusive.

SMILES	VP16 counter	RORgamma inh	ELG1 DNA repair	IL1B secr inh	DT40 TDP1 no CPT	TDP1 cell CPT
O=c1[nH]c(Cc2cccs2)nc2ccccc12	i	i	i	i	i	?
Cc1cccc(-c2cccc(C(=O)N3CCc4c(cnc(C)c4CNC(=O)c4cncs4)C3)c2)c1	nt	nt	nt	nt	?	i[9.04 µM]
CCc1ccc2oc(C(=O)NCc3ccccc3)cc(=O)c2c1	nt	nt	nt	nt	?	i
COc1cccc(C2=Cc3ccc(F)cc3C(CC(C)=O)N2c2ccc(-c3cncnc3)cc2)c1 (stereo not given)	nt	nt	nt	i	16.4µM	13µM
O=C1OCC2=C1C(c1ccc(F)cc1)c1cc3c(cc1N2)OCCO3 (stereo not given)	i	i	i	i	0.184µM	0.184µM
COc1ccc(CCNC(=O)c2cc3c(=O)n4cccc(C)c4nc3n(Cc3ccncc3)c2=N)cc1	i	i	i	nt	nt	nt
CC(C)(C)c1nnc(N/N=C/c2cc(Br)ccc2O)n(N)c1=O	10µM	12.6µM	?	i	2.31µM	2.59µM
COc1cccc(CNc2nc3cc(-c4cccc(C(F)(F)F)c4)sc3c(=O)n2C)c1	nt	nt	nt	i	i	i
COc1ccc(C2CC(c3cccc(Cl)c3)=NN2c2ccc(S(N)(=O)=O)cc2)cc1 (stereo not given)	nt	nt	i	?	?	?
CCn1c(=S)sc2c(=O)n(CC(=O)NC(C)CCc3ccccc3)c(C)nc21 (stereo not given)	i	i	i	i	29µM	?
COc1ccc(C(=O)NCC(c2ccc3c(c2)OCO3)N2CCN(c3ccc(F)cc3)CC2)cc1 (stereo not given)	nt	nt	nt	nt	1.64µM	3.26µM
COc1ccc(/C=N/n2c(-c3ccccc3)n[nH]c2=S)cc1	4.47µM	5.62µM	i	i	?	?
C=C1CC[C@H](O)C/C1=C/C=C1\CCC[C@]2(C)[C@@H]([C@H](C)CCCC(C)(C)O)CC[C@@H]12	11µM!	?	nt	nt	nt	nt
CCOC(=O)c1cc2[nH]c3ccccc3c2[n+](-c2ccc([N+](=O)[O-])cc2)c1N	?	i	i	-58.5	8.2µM	11.6µM
Cc1ccc(/C=N/n2c(-c3ccc(Cl)cc3)n[nH]c2=S)s1	i	1.4µM	?	i	16µM	?
O=S(=O)(NCc1nnc2ccccn12)c1ccc(F)cc1	nt	nt	i	i	i	i
Cc1cccc(-n2ncc3c(N4CCN(c5ccccc5)CC4)ncnc32)c1	nt	nt	nt	nt	?	21µM
CC(=O)c1ccc(NC(=O)COC(=O)c2c3c(nc4ccccc24)/C(=C\c2cccs2)CCC3)cc1	?	?	10µM	-51	16µM	13µM
CCN(Cc1ccccc1)Cc1c(O)ccc2oc(C)c(C(=O)Nc3ccc(C)cc3C)c12	nt	nt	nt	nt	7.31µM	7.31µM
CCCn1c(C)cc(=O)c2cc(NC(=O)c3ccccn3)ccc21	i	i	16µM	i	15µM	?
COc1ccc(OC)c2sc(NC(=O)CCS(=O)(=O)c3ccccc3)nc12	nt	nt	nt	i	4.6µM	5.2µM
C=CCn1c(SCC(=O)Nc2ccc(N3CCOCC3)cc2)nnc1-c1ccco1	i	i	i	i	i	i
Cc1ccc(NC(=O)NCc2cccn2Cc2ccccc2)c(C)c1	nt	nt	nt	nt	i	i
CN(N=Nc1nc[nH]c1C(N)=O)C1CCCCC1	nt	nt	nt	i	i	?
Clc1ccc(-c2nc3ccccn3c2CN2CCOCC2)cc1	i	i	i	i	i	i
SMILES	VP16 counter	RORgamma inh	ELG1 DNA repair	IL1B secr inh	DT40 TDP1 no CPT	TDP1 cell CPT
COc1ccc(-c2c(=O)n(OC)c3ccccc3[n+]2[O-])cc1OC	i	i	i	i	15µM	12µM
Cc1ccsc1CN(C)C(=O)CN1C(=O)NC(c2ccccc2)(c2ccccc2)C1=O	nt	nt	i	?	i	?
Cn1c(=O)c(=O)n(C)c2cc(N3CCCC3)c(NS(=O)(=O)c3ccc(Cl)cc3)cc21	i	i	i	i	?	?
CCCOC(=O)c1c(NC(=O)C(C)Sc2nc(-c3ccccc3)cc(C(F)(F)F)n2)sc(C(=O)N(C)C)c1C (stereo not given)	nt	nt	nt	nt	15µM	?
CC(C(=O)Nc1ccc(OC(F)(F)F)cc1)N1Cc2ccccc2C1=O (stereo not given)	nt	nt	nt	nt	i	i
CC(C)c1ccccc1NC(=O)Nc1nc(C(N)Cc2ccc(C(F)(F)F)cc2)cs1 (stereo not given)	nt	nt	nt	i	23.1µM	13µM
